This is part of a sample that, as a whole, favours compounds with a hit. Of some 83,000 tested, about 20% had one in any assay.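 Assay: single dose, 48 h. Readout: percent growth (0 = no net growth; negative = cell death). Active: <10.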 Unmarked numbers belong to inactive results. The source made the active and inactive calls.
Columns and labels:
Assay in all cases: NCI-60 one-dose screen, 48 h (100 = growth as untreated, 0 = no growth, -100 = all killed)
Conditions in all cases: 10 µM unless noted
[1] = system: DU-145 prostate
[2] = system: K-562 leukemia
[3] = system: MALME-3M melanoma
[4] = system: MDA-MB-231 breast
[5] = system: RXF 393 renal
[6] = system: SF-268 CNS
[7] = system: SF-295 CNS
[8] = system: SF-539 CNS
[9] = system: UACC-257 melanoma
[10] = system: M14 melanoma
[11] = system: HCT-15 colon
[12] = system: HT29 colon
[13] = system: SNB-75 CNS
[14] = system: SNB-19 CNS
[15] = system: U251 CNS
[16] = system: PC-3 prostate
[17] = system: SK-MEL-5 melanoma
[18] = system: UACC-62 melanoma
[19] = system: LOX IMVI melanoma
[20] = system: SK-MEL-28 melanoma

| Structure (SMILES) | growth [1] | growth [2] | growth [3] | growth [4] | growth [5] | growth [6] | growth [7] | growth [8] | growth [9] | growth [10] | growth [11] | growth [12] | growth [13] | growth [14] | growth [15] | growth [16] | growth [17] | growth [18] | growth [19] | growth [20] |
| --- | --- | --- | --- | --- | --- | --- | --- | --- | --- | --- | --- | --- | --- | --- | --- | --- | --- | --- | --- | --- |
| CC(=O)N1N=C(c2ccc(Nc3nc(Nc4ccccc4)nc(Nc4ccccc4)n3)cc2)CC1c1ccccc1 (stereo not given) | 97.6% | 68.9% | 78.7% | 71.7% | 137% | 89.2% | 85.6% | 88.8% | 113% | 84.6% | 87% | 103% | 90.8% | 84.3% | 92.6% | 80.5% | 78.4% | 91% | 89.4% | 111% |
| O=C1c2c(c3c4ccccc4[nH]c3c3ccc4ccccc4c23)C(=O)N1CCN1CCOCC1 | 39.7% | 10.9% | 44.5% | 69.5% | 18% | 56.8% | 29.1% | 51.7% | 79.7% | 36.8% | 20.6% | 35.6% | 63.7% | 56% | 32.3% | 35.1% | 37.4% | 38.7% | 27.2% | 73.9% |
| C=C(CBr)[C@@H]1CC[C@]2(C(=O)O)CC[C@]3(C)[C@H](CC[C@@H]4[C@@]5(C)CCC(=O)C(C)(C)[C@@H]5CC[C@]43C)[C@@H]12 | 86.1% | 50.4% | 89.4% | 81% | 85.9% | 83.1% | 79.2% | 99.2% | 80.2% | 80% | 73.2% | 97.5% | 98.7% | 78.7% | 70.9% | 57.4% | 50.5% | 69% | 75.4% | 88.7% |
| COC1=CC(c2ccc[nH]2)=N/C1=C\c1[nH]c(C)c(CC(=O)NCc2ccccc2)c1C | 34.7% | 0.172% (active) | -42.2% (active) | 0.672% (active) | 30.5% | 11.3% | -55.5% (active) | 2.49% (active) | -19.4% (active) | -49% (active) | -26% (active) | 15.1% | 58.3% | -1.25% (active) | 18.7% | 12% | -64% (active) | -30.5% (active) | -76.1% (active) | 22.1% |
| CC1=C([Se]CC(OC(=O)CC[Se]c2ccccc2)C(=O)NC(C)(C)C)C(=O)c2ccccc2C1=O (stereo not given) | -94.8% (active) | -11.3% (active) | -57.2% (active) | -41.7% (active) | -87.5% (active) | -88.9% (active) | -36.2% (active) | -99% (active) | -87.3% (active) | -77.8% (active) | 4.43% (active) | 5.28% (active) | -89.2% (active) | -88.1% (active) | -36% (active) | -36% (active) | -97.4% (active) | -76.4% (active) | -0.738% (active) | -92.2% (active) |
| COC12C=C/C(=C(/C(=O)OCc3ccncc3)C(=O)CCCCCCCCC3(OC)C=C/C(=C(/C(=O)OCc4ccncc4)C(=O)CCCCCCCC1)O3)O2 | -60.7% (active) | -4.08% (active) | -67.7% (active) | 1.77% (active) | -82.7% (active) | -28% (active) | -23.8% (active) | -60.1% (active) | -29.6% (active) | -24.4% (active) | -57.7% (active) | 1.11% (active) | -57.2% (active) | 7.98% (active) | -50.1% (active) | -35% (active) | -84.5% (active) | -63% (active) | -63.9% (active) | -61.1% (active) |
| CCCCCCCCCCC(CN(CC)CC)C(O)c1ccccc1 (stereo not given) | 29.1% | -21.2% (active) | -37.3% (active) | 10.1% | -7.14% (active) | 40.5% | 36.5% | 32.1% | 18.2% | -44.1% (active) | 13.5% | -2.44% (active) | 49.4% | 51.5% | 12.9% | 25.9% | -93.8% (active) | -44.3% (active) | -82% (active) | -61.6% (active) |
| Clc1cc(Cl)c(Cl)c(-c2nnc(SCc3ccncc3Br)o2)c1 | 99.9% | 69.5% | 100% | 93.3% | 128% | 97.8% | 95.2% | 90.9% | 103% | 97.9% | 112% | 102% | 84.4% | 102% | 90.3% | 92.4% | 81.8% | 89.7% | 95% | 94.4% |
| CNC(=O)c1ccccc1Oc1nc(Nc2cc(OC)c(OC)c(OC)c2)ncc1Br | 58.1% | 77.2% | 82.3% | 75.4% | 40.3% | 59.3% | 53% | 71.1% | 77% | 47.7% | 59.9% | 45.1% | 53.1% | 94.9% | 57.6% | 61.4% | 80% | 50.7% | 21.8% | 80.5% |
| C=C1C(=O)O[C@H]2[C@H]1CC/C(COC(=O)/C=C\C(=O)NCc1ccc(Cn3c(=O)sn(CCI)c3=O)cc1)=C\CC[C@@]1(C)O[C@@H]21 | 34.4% | 4.34% (active) | -30% (active) | 64.6% | 11.6% | 70.2% | 105% | 52% | 67.7% | 36.2% | 15.6% | 26.3% | 99.1% | 99% | 70% | 69% | 101% | 55.4% | 14% | 40.4% |
| N#Cc1ccc2c(c1)C(=O)c1c-2n(CCCN)c(=O)c2cc([N+](=O)[O-])ccc12 | -100% (active) | -100% (active) | -82.3% (active) | -100% (active) | -87.9% (active) | -92.1% (active) | -73.9% (active) | -98.2% (active) | -100% (active) | -100% (active) | -90.8% (active) | -100% (active) | -100% (active) | -85.1% (active) | -100% (active) | -74.4% (active) | -100% (active) | -100% (active) | -100% (active) | -100% (active) |
| COCCn1cc(-c2nc(-c3cc4cccnc4[nH]3)cs2)c2cc(OC)ccc21 | 40.9% | 6.65% (active) | 73.9% | 2.87% (active) | 23.2% | 44.9% | 14.6% | 30.8% | 30.6% | 37.6% | 20.3% | 30.9% | 9.81% (active) | 61.6% | 32.8% | 10.4% | 39.1% | 49.8% | 33.2% | 62.8% |
| N#Cc1c(-c2ccccc2)[nH]c2ncc(-c3ccccc3)n2c1=O | 99.7% | 98.7% | 91.5% | 76.3% | 102% | 91.7% | 78.2% | 89.9% | 94% | 91.3% | 93.5% | 106% | 78.8% | 105% | 93.1% | 74.6% | 87.7% | 87.8% | 86.8% | 102% |
| Fc1ccc(CNc2c3ccccc3nc3ccccc23)c(F)c1 | 50.9% | 22.5% | 69.5% | 44.4% | 34.5% | 68.6% | 40.4% | 32.4% | 68.9% | 55.3% | 28.7% | 21.8% | 81.1% | 41.5% | 44.1% | 68.9% | 69.4% | 59.1% | 21.5% | 90.4% |
| O=S(=O)(NCCCNc1nccc(-c2c(-c3ccc(F)c(O)c3)nc3sccn23)n1)c1ccccc1 | 69% | 37.6% | 0.08% (active) | 47.2% | 26.4% | 74.4% | 92.6% | 88.2% | 19.6% | 12.6% | 68.5% | 51% | 105% | 104% | 90.2% | 61.5% | 51.1% | 5.45% (active) | 18% | 24.1% |
